ELG1 genotox: qHTS screen for small molecules that induce genotoxicity in human embryonic kidney (HEK293T) cells expressing luciferase-tagged ELG1; HEK293T ELG1-luciferase reporter, luminescence, 16 h; Potency, µM (titrated, usually from 46 µM), inactives show at the top dose activity change, positive = activation, most hits filed as activators; 330,000 compounds, 1.3% hits; AID 504466, 2011; also: % of control where 0% means no effect; nearly all actives have a fitted effect of over 60% in size
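16 hr compound incubation (37 °C, 5% CO2) of HEK293T cells carrying luciferase-tagged ELG1; luciferase then measured by ONE-Glo luminescence after 30 min at RT.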
FLuc modulator: qHTS profiling assay for firefly luciferase inhibitor/activator using purifed enzyme and Km concentrations of substrates (counterscreen for miR-21 project) | 360,000 compounds, 6.9% hits | Potency, µM (top dose mostly 57.5 µM), without a hit: at the highest dose activity change, negative = inhibition, actives largely listed as inhibitors | Luciferin 4-monooxygenase (Photinus pyralis), P08659 | AID 588342, 2011 | purified FLuc, Km substrates, luminescence inhibition;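 also: plate controls were vehicle for no effect and reference inhibitor for full effect; nearly all actives have a fitted effect of over 55% in size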
Target sequence (P08659 whole entry, looked up): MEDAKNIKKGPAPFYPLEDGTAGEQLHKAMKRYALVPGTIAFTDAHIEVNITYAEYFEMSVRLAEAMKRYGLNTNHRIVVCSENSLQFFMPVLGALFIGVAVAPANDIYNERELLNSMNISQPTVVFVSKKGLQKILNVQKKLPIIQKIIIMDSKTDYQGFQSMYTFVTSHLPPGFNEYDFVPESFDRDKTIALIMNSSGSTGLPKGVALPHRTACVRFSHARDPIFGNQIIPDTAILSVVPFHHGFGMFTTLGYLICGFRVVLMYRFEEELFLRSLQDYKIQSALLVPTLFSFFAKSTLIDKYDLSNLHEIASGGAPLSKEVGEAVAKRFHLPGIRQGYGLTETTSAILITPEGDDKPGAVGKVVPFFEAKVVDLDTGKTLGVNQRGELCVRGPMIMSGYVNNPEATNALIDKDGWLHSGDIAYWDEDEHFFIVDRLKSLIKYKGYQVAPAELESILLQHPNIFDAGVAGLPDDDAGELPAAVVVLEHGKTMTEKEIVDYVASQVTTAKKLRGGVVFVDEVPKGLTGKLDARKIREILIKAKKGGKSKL
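Purified P. pyralis luciferase (10nM final) with 10uM D-luciferin and 10uM ATP (Km levels) in 50mM Tris acetate pH 7.5, 10mM Mg acetate, 0.01% Tween-20, 0.05% BSA; qHTS 6-point titration, ~60 µM downward; luminescence read.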
NPC1 prom act: qHTS Assay for NPC1 Promoter Activators; Huh7 NPC1 promoter luciferase reporter, 24 h; Potency, µM (doses to about 9.22 µM), inactives show top-dose activation, actives largely listed as activators; 320,000 compounds, 2.4% hits; also: % of control where 0% means no effect; nearly all actives have a fitted effect of over 60% in size
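Quantitative HTS used a cell-based reporter: Huh7 cells stably bearing the NPC1 promoter upstream of luciferase were treated with compounds for 24 h, and promoter activation was read as luminescence.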
Rab9 prom act: qHTS Assay for Rab9 Promoter Activators; Huh7 Rab9 promoter-luciferase reporter, luminescence, 24 h; Potency, µM (doses to about 9.22 µM), for the others: at the highest dose activation, negative = inhibition, actives largely listed as activators; 320,000 compounds, 2.8% hits; also: % of control where 0% means no effect; nearly all actives have a fitted effect of over 60% in size
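Measured in stably transfected Huh7 cells bearing a Rab9 promoter–luciferase construct: 24 h compound treatment at 37 °C, followed by luminescence detection.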
SMN2 splice up: qHTS Assay for Enhancers of SMN2 Splice Variant Expression | HEK293 SMN2-luciferase splicing reporter, luminescence, 30-36 h | Potency, µM (top dose mostly 46.1 µM), for inactives: top-dose activity change, positive = activation, most hits filed as activators | 210,000 compounds, 2.8% hits; also: % of control where 0% means no effect; nearly all actives have a fitted effect of over 55% in size
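qHTS luciferase splicing reporter: luminescence rises when SMN2 exon 7 is included in transfected HEK293 cells. Compound exposure lasted 30-36 h at 37C, with 4.5 mM final sodium butyrate as control, followed by a ONE-Glo read.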
Luc counter: Counterscreen for Luciferase (Kinase-Glo TM) Inhibition; Luciferin 4-monooxygenase (Photuris pensylvanica), Q27757; Kinase-Glo luciferase, ATP luminescence, 8 min; Potency, µM (titrated, usually from 38.3 µM), for the others: at the top dose activity change, negative = inhibition, most hits filed as inhibitors; 200,000 compounds, 0.28% hits; also: % is scaled to controls: 0 for no effect and ±100 for the full control effect; nearly all actives have a fitted effect of over 60% in size
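Luminescence was the read-out, taken after 8-minute incubation at ambient temperature. Luciferase turned over luciferin with 10 uM ATP in imidazole pH 7.2 buffer containing KCl, MgCl2, Tween 20 and BSA.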
Active calls of the source: *; ? = inconclusive; / = no result given; [ ] = another dose, or the depositor's remark. This is a sample that favours compounds with a hit; in the whole collection about 7.5% have one here. Calls follow the shape of the dose curve; as a rule, active = well fitted curve in the direction sought with a large enough effect; inconclusive = small, poorly fitted or top-dose-only effect, or another doubt; inactive = no such curve, though single readings can be large; an effect the other way counts as inactive or inconclusive. Potency is read from the fitted curve at half-maximal effect.

SMILES	ELG1 genotox	FLuc modulator	NPC1 prom act	Rab9 prom act	SMN2 splice up	Luc counter
CCCOc1ccc2cc(-c3ccccn3)c(=O)oc2c1	?	0.24µM*	?	0.45µM*	0.79µM*	13µM*
Cc1ccc2c(c1)C(=O)OC(C(=O)Nc1ccc(C(=O)O)cc1)C2 (centres undefined)	/	7.6µM*	/	/	-3%	/
Cc1c(CCC(=O)N2CCC(C(=O)NCCCCCC(=O)O)CC2)c(=O)oc2cc3oc4c(c3cc12)CCCC4	9%	13µM*	-3%	-39%	/	/
Cc1nn(-c2ccccc2)c(Cl)c1/C=N/Nc1nc2ccccc2n1C	8%	2.4µM*	3.5µM*	?	11µM*	-28%
COc1ccccc1C(=O)NC(CCSC)C(=O)NNC(=O)c1ccncc1 (centres undefined)	-1%	2%	-1%	0%	/	/
Cc1ccc(-c2cc(C(=O)OCC(=O)NC3CC3)c3ccccc3n2)cc1	0%	/	-2%	5%	/	/
CCn1c2ccc(C)cc2c2nc3cc(C(=O)O)ccc3nc21	?	27µM*	19%	?	14%	-1%
COc1cc(/C=N/Nc2ccc(Cl)c(C(=O)O)c2)ccc1OC(=O)c1cccs1	11%	24µM*	22%	?	17%	-1%
O=C(c1ccc(-c2cccc(Cl)c2)o1)N1CCN(c2ccc([N+](=O)[O-])cc2)CC1	7%	2%	1%	0%	-14%	0%
COc1ccc(OC)c(/C=N\NC(=O)c2cc3c(ccc4ccccc43)o2)c1	-9%	-14%	2%	4%	/	/
O=C(O)CCC(=O)Nc1ccc(-c2nc3ccc(C(=O)c4ccccc4)cc3[nH]2)cc1	9%	11µM*	0%	3%	/	/
Cc1ccc(C(=O)Nc2ccc3cn[nH]c3c2)cc1S(=O)(=O)N1CCCCC1	15%	21µM*	?	?	1%	-7%
CCc1cc2c(=O)n(-c3ccc(C)cc3)cnc2s1	?	11µM*	4µM*	2.5µM*	3.2µM*	-7%
CN(C)CCCNc1ncnc2c1cnn2-c1ccccc1	?	?	17%	30%	5%	-2%
Cn1c(-c2ccc(F)cc2)cnc1SCC(=O)Nc1ccccc1	-6%	-3%	-4%	-13%	0%	1%
CCc1c(O)nc(SCC(=O)Nc2nc3ccccc3s2)n(-c2ccc(C)cc2)c1=O	17%	21µM*	20%	16%	/	/
CCOc1cc(/C=N\Nc2nc(-c3ccc(C)cc3)c(NC(C)=O)s2)ccc1O	0%	27µM*	0%	-3%	/	/
O=C1OC(c2ccc(Cl)cc2)=C/C1=C/c1cccnc1	-3%	-14%	0%	8%	/	/
COc1ccccc1C(=O)NNC(=O)c1cccc(F)c1	?	15µM*	?	?	3.2µM*	?
Cc1ccc(Nc2nc(-c3c(C)nc4ncccn34)cs2)cc1	18%	-21%	-14%	-30%	-2%	-8%
O=C(Nc1nnc(SCc2ccc(Cl)cc2)s1)c1ccco1	1%	0%	-5%	3%	-14%	-3%
Cc1cccc(-c2nc3c4ccccc4n(CC(=O)Nc4cccc(F)c4)c(=O)n3n2)c1	/	24µM*	/	/	/	/
Cc1ccc(C(=O)Nc2ccc3oc(-c4cc(Br)ccc4Cl)nc3c2)cc1	/	0%	/	/	-29%	/
Cc1cc(N/N=C/c2ccc(Cl)cc2)nc(NCc2ccccc2)n1	-3%	15µM*	-3%	-1%	-30%	-2%
O=C(c1ccc(Cl)c(S(=O)(=O)N2CCOCC2)c1)N1CCN(c2ccccc2)CC1	-7%	0%	-2%	-5%	/	/
SMILES	ELG1 genotox	FLuc modulator	NPC1 prom act	Rab9 prom act	SMN2 splice up	Luc counter
O=c1c2ccccc2nnn1-c1ccc(Br)cc1	?	?	3.2µM*	2.2µM*	/	/
O=C(COc1cccnc1[N+](=O)[O-])c1c[nH]c2ccccc12	6%	?	17%	12%	/	/
COc1cc(/C=N/Nc2ccccc2)ccc1OC(=O)c1cccs1	?	21µM*	5%	15%	?	-4%
O=C(N/N=C/c1cc([N+](=O)[O-])ccc1O)c1c[nH]c2ccccc12	15%	-9%	0%	-3%	/	/
Nc1nc2c(nc(Br)n2C2O[C@H]3COP(=O)(O)O[C@@H]3C2O)c(=O)[nH]1 (some centres undefined)	/	/	/	/	-2%	-4%
N#Cc1ccc(C(=O)Nn2cnnc2)cc1	1%	-1%	-3%	-6%[1.84 µM]	/	/
Cc1ccccc1OCC(=O)OCc1cc(=O)n2nc(-c3cccs3)sc2n1	/	3%	/	/	/	/
CC(=O)c1c(C)[nH]c(C(=O)Nc2nc(C)cs2)c1C	0.52µM*	0.6µM*	1µM*	0.11µM*	1.6µM*	-7%
CC(=O)Nc1cccc(-c2csc(Nc3cc(C)ccn3)n2)c1	-14%	2.7µM*	2.5µM*	1.3µM*	?	-3%
Cc1ccc(C)c(S(=O)(=O)N2CCN(C(=O)c3sccc3C)CC2)c1	-6%	-2%	-2%	-8%	/	/
CCC(=O)OCc1cc(=O)oc2ccc3ccccc3c12	-1%	0%	1%	-2%	/	/
O=C(c1ccc(C(F)(F)F)cc1)n1ccc(-c2cccs2)n1	0%	15µM*	-3%	1%	/	/
CC(=O)c1cccc(NC(=O)Nc2ccc(C(=O)N3CCCC3)cc2)c1	-19%	6.7µM*	26%	13%	-2%	?
CCOc1ccccc1OCCCOc1ccc(C)cc1Cl	6%	11µM*	27%	?	/	/
O=C(Cc1c(F)cccc1Cl)NNC(=O)c1cccs1	3%	/	/	/	/	/
CC(=O)c1cccc(NC(=O)CCCSc2ccccc2)c1	0%	?	0%	-3%	/	/
Cc1ccc2c(c1)c1c(n2C)C(C(N)=O)CCC1 (centres undefined)	3%	0%	-1%	-2%	-2%	-3%
O=C(NCC(c1cccnc1)N1CCN(Cc2ccccc2)CC1)C(=O)Nc1cccc(Cl)c1 (centres undefined)	/	5%	/	/	/	/
COc1cc(Cl)c(C)cc1Nc1ncccn1	1%	-9%	-5%	0%	/	/
CC(C)(C)OC(=O)N/N=C/c1cccc([N+](=O)[O-])c1	?	6µM*	2.5µM*	3.2µM*	11µM*	-2%
CC12CC3CC(C)(C1)CC(C(=O)N1CCN(C(=O)c4ccco4)CC1)(C3)C2	-19%	-1%	-3%	-2%	/	/
O=C(Nc1ccccc1)ON=C1CCCC1	?	24µM*	26%	?	20µM*	-19%
COc1ccc(OC)c(NC(=O)Nc2cccc(OCc3cc(=O)n4cc(C)ccc4n3)c2)c1	/	1.2µM*	/	/	/	/

Screening results: PubChem BioAssay, National Center for Advancing Translational Sciences (NCATS)
